We go through 7 compounds from PubChem BioAssay (NCATS).

Values joined by “and” are separate entries in the source; they are usually repeats but may differ in a detail not shown here. Equal values may be shown once. Inconclusive results are not listed. Active and inactive are the calls of the source. Unless noted, calls follow the shape of the dose curve; as a rule, active = well fitted curve in the direction sought with a large enough effect; inconclusive = small, poorly fitted or top-dose-only effect, or another doubt; inactive = no such curve, though single readings can be large; an effect the other way counts as inactive or inconclusive.

The nature of assay [1]: qHTS to identify inhibitors of the type 1 interferon - major histocompatibility complex class I in skeletal muscle: primary screen against the NCATS Mechanism Interrogation Plate v5.0 (MIPE) Libary (AID 1347411). Also: potency is read from the fitted curve at half-maximal effect; nearly all actives have a fitted effect of over 65% in size. The essentials: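 Luminescence from CRISPR HiBit-tagged endogenous HLA-B in human myoblasts reported MHC class I level after 24 h of IFN-beta (4 ng/ml) plus compound. Compounds ran as 11-point 1:3 series, top 46 uM final.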
For orientation: In qHTS, concentration-response curves come from the screen itself.

A short description of assay [2]: Primary qHTS for inhibitors of nuclear receptor binding SET domain protein 2 (NSD2) in an isogenic RCH-ACV NSD2 p.E1099K mutant (9B) (AID 1645876). Also: nearly all actives have a fitted effect of over 70% in size. Also: potency is read from the fitted curve at half-maximal effect.
The nature of assay [3]: Primary qHTS for inhibitors of nuclear receptor binding SET domain protein 2 (NSD2) in an RCH-ACV wild type WT cells (2C) (AID 1645877). Also: nearly all actives have a fitted effect of over 70% in size. Also: potency is read from the fitted curve at half-maximal effect.
For assay [4], the target named is Glutathione peroxidase 1 (Homo sapiens) (UniProt P07203). Briefly: Primary qHTS Assay for Inhibitors of Recombinant Selenoprotein Glutathione Peroxidase 1 (GPX1) (AID 1845191). Also: nearly all actives have a fitted effect of over 65% in size. The gist of the method:
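NADPH consumption tracked by fluorescence at 340/450 nm between t=0 and t=15 min, room temperature. Final mix: 10 nM GPX1, 100 nM glutathione reductase, 1 mM GSH, 0.5 mM NADPH, 0.5 mM cumene hydroperoxide, 0.01% BSA; 30 min compound–enzyme preincubation.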

Assay [5] has as its target Phospholipid hydroperoxide glutathione peroxidase GPX4 (Homo sapiens) (UniProt P36969). Briefly: Primary qHTS Assay for Inhibitors of Recombinant Selenoprotein Glutathione Peroxidase 4 (GPX4) (AID 1845192). Also: % is scaled to controls: 0 for no effect and ±100 for the full control effect; nearly all actives have a fitted effect of over 65% in size. The following applies: outcome: dose series up to 50 µM unless noted. The essentials:
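NADPH consumption followed by fluorescence at 340/450 nm, t=0 and after 15 min at room temperature. Reaction started with cumene hydroperoxide (0.5 mM final) after 30 min compound–GPX4 preincubation; final 200 nM GPX4, 100 nM GR, 1 mM GSH, 0.5 mM NADPH.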

Assay [6] can be described thus: qHTS drug screen for cell cycle checkpoint inhibitors in PARPi-resistant BRCA-mutant ovarian cancer cell lines. (AID 1963452; calls by dose curve). The note with it: PEO1/OlaR viability, CellTiter-Glo luminescence, 96 h, stronger effect = lower value. The essentials: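 PEO1, PEO4 and PEO1/OlaR ovarian cancer cells, 600 per well, exposed 96 h at 37C to a dilution series. Viability read by CellTiter-Glo luminescence, normalized to DMSO and empty wells; activity summarized as Z-AUC.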

The nature of assay [7]: qHTS assay to identify inhibitors of the type 1 interferon - major histocompatibility complex class I in skeletal muscle: Counter screen cell viability and HiBit confirmation (AID 1347412). Also: potency is read from the fitted curve at half-maximal effect. As to activity change, negative = inhibition: % is scaled to controls: 0 for no effect and ±100 for the full control effect. As to all read-outs here: nearly all actives have a fitted effect of over 60% in size. The note with it: iHSKM muscle cells + IFN-b, HiBiT or CellTiter-Glo, 24 h; for Potency: HiBiT; for activity change, negative = inhibition: Viability, at 45.9 µM (top of the series). The essentials: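 Human myoblast knock-in line, 4.0 ng/ml IFN-beta stimulation, 24 h compound treatment. Endpoints: HiBiT lytic luminescence (HLA-B level) and CellTiter Glo (ATP). Dosing 12 concentrations, 3-fold steps, 46 uM highest final.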

The nature of assay [8]: HPAF-II 24hr Apoptosis Induction qHTS against the NCATS CANVASS Library (AID 1347356). Also: 0% is about no effect. The essentials: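 Caspase-Glo 3/7 luminescence, read after 15 min room-temperature development, measures apoptosis in HPAF-II cells treated 24 h at 37 degrees C with an 11-point concentration series; 500 cells/well; doxorubicin control.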
Assay [9] is described as follows: HEK293 18hr Apoptosis Induction qHTS against the NCATS CANVASS Library (AID 1347357). Also: 0% is about no effect. The gist of the method: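 Natural products applied to HEK293 for 18 hr; Caspase-Glo 3/7 readout.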
Assay [10] in a line: HPAF-II 18hr Apoptosis Induction qHTS against the NCATS CANVASS Library (AID 1347360). Also: 0% is about no effect. The essentials: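 Luminescent DEVD-substrate signal, proportional to caspase activity, is measured in HPAF-II cells after 18-hour treatment across a concentration series; doxorubicin serves as control.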
The nature of assay [11]: HEK293 12hr Apoptosis Induction qHTS against the NCATS CANVASS Library (AID 1347361). Also: 0% is about no effect. The essentials:
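Luminescent caspase-3/7 signal, proportional to enzyme activity, was recorded from HEK293 cultures in DMEM + 10% FBS treated for 12 hours with titrated natural products (11 points). Doxorubicin (0.1nM - 4uM) served as control.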

For assay [12], the system named is NAD(P)H diaphorase (Clostridium kluyveri). The assay can be described thus: Diaphorse counterscreen qHTS: Assay Interference Panel against the NCATS CANVASS Library (AID 1347362). Also: 0% is about no effect. The gist of the method: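 Counterscreen for coupling-enzyme interference: resorufin fluorescence from resazurin/NADH turnover, read after 5 min at room temperature. Compounds were tested over an 11-point series after 15 min dark preincubation with diaphorase in PBS-Tween.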

Assay [13] addresses Nuclear receptor subfamily 1 group I member 3 (Homo sapiens) (UniProt Q14994). The assay can be described thus: qHTS for Constitutive Androstane Receptor (CAR) Antagonist screened against the NCATS CANVASS Library (AID 1347372).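 Also: cells stimulated with 50 nM CITCO agonist so inhibition reflects antagonism; % is scaled to controls: 0 for no effect and ±100 for the full control effect.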 The essentials:
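Antagonist mode: compound added alongside 50 nM CITCO to HepG2-hCAR-CYP2B6 reporter cells, 24hr at 37C. Viability by CellTiter-Fluor fluorescence, then CAR-driven luciferase by ONE-Glo luminescence.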

The nature of assay [14]: 10-beta competent E. coli microbial cell viability qHTS against the NCATS CANVASS Library (AID 1347376). Also: 0% is about no effect. The gist of the method: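 Read-out: BacTiter-Glo ATP luminescence, taken 20 min after reagent addition. Beforehand, 10-beta competent E. coli at 0.2 OD had been incubated overnight at 37C with compounds at 11 concentrations.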
Assay [15] can be described thus: DH5-alpha competent E. coli microbial cell viability qHTS against the NCATS CANVASS Library (AID 1347377). The note with it: outcome: dose series up to 46.1 µM unless noted. The gist of the method:
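Bacterial viability as ATP-dependent luminescence (BacTiter-Glo), read after overnight 37 °C exposure of DH5-alpha competent E. coli to compounds in 11-point titration.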

The nature of assay [16]: qHTS for Inflammasome Signaling Inhibitors: IL-1-beta AlphaLISA screen against the NCATS CANVASS Library (AID 1347379).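 Also: human THP-1 cells primed with LPS then triggered with ATP.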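 As to activity change, negative = inhibition: secreted IL-1B measured as AlphaLISA emission at 615 nm; % is scaled to controls: 0 for no effect and ±100 for the full control effect; lower signal means less IL-1B release which is the wanted effect.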 The gist of the method:
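Secreted IL-1B from human THP-1 cells quantified by AlphaLISA 16 hr after compound addition (final up to 57.5 uM). A 1 hr compound pretreatment preceded inflammasome activation with 250 ng/mL LPS plus 1.25 mM ATP (final).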

Assay [17] can be described thus: Cytotoxicity qHTS for assessment of Hepg2 cells membrane integrity screened against the NCATS CANVASS Library (AID 1347387). The gist of the method: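 Membrane damage quantified as fluorescent LDH-release signal (ex 560, em 590 nm) in HepG2 cells treated 5 hr at 37C. qHTS format, 11 concentrations spanning 0.59 nM - 46 uM final, cells plated at 2000 per well the night before.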

The nature of assay [18]: qHTS for Activators of p53 Stress Response Pathway screened against the NCATS CANVASS Library (AID 1347388). Also: potency is read from the fitted curve at half-maximal effect. The essentials:
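Beta-lactamase reporter driven by p53 response elements in HCT-116 cells, read as the 460 nm/530 nm emission ratio after CCF4 loading, following 16 h of exposure to an 11-point series. Cell viability was measured in the same wells by CellTiter-Glo luminescence.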

Assay [19] in a line: Redox Reaction Profiling qHTS: Assay Interference Panel against the NCATS CANVASS Library (AID 1347401).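 Also: 100% = activation by 2 µM chloranil control.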 The gist of the method:
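Redox-cycling liability assessed as DTT-driven conversion of resazurin (5 uM, with 200 uM DTT, HEPES pH 7.3) to fluorescent resorufin. Fluorescence at 525/598 nm measured initially and after 15 min dark incubation.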

The target of assay [20] is Nuclear receptor subfamily 1 group I member 3 (Homo sapiens) (UniProt Q14994). Briefly: qHTS for Constitutive Androstane Receptor (CAR) Agonist screened against the NCATS CANVASS Library (AID 1347373).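 Also: every well also contained 1.5 µM PK11195 alongside the test compound.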 Also: potency is read from the fitted curve at half-maximal effect. The gist of the method: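 Agonist mode with 1.5uM PK11195 present: compounds for 24hr on HepG2-hCAR-CYP2B6 cells. CellTiter-Fluor fluorescence (ex 405, em 540 nm) gives viability; ONE-Glo luminescence reports CAR activation.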
Nuclear receptor subfamily 1 group I member 3 (Homo sapiens), sequence (Q14994 whole entry, looked up): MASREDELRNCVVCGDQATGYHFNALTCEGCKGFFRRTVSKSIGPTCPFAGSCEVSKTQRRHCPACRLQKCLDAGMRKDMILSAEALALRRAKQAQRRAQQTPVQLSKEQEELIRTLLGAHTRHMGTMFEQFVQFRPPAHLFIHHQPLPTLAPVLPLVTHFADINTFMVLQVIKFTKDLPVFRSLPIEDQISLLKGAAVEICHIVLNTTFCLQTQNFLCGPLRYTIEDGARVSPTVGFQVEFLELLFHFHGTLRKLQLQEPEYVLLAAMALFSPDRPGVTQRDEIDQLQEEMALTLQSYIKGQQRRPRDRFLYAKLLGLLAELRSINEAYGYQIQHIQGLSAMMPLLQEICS

[21] abbreviates: measured here: PEO1 parental Z-AUC.

Glutathione peroxidase 1 (Homo sapiens), sequence (P07203 whole entry, looked up): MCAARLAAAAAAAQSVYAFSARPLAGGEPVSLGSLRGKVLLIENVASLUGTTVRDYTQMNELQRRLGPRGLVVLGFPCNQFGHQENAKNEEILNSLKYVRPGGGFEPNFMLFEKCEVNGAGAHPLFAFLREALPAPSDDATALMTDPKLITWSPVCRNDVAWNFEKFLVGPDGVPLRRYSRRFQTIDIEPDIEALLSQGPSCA
Phospholipid hydroperoxide glutathione peroxidase GPX4 (Homo sapiens), sequence (P36969 whole entry, looked up): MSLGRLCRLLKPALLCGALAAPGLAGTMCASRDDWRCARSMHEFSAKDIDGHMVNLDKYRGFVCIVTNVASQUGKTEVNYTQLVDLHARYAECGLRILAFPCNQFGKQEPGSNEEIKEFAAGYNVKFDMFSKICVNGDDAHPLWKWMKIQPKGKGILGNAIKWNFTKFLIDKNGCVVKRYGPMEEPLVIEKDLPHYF

For the compound `CCc1c(-c2ccccc2C)nc2c(C#N)c[nH]n2c1=O`, the Potency was 829 nM (active) and 1.31 µM (active) in assay [1]; 1.4 µM (active) and 787 nM (active) in assay [7]. For the same compound, the Potency entry in assay [2], in [3], in [4] and in assay [5] was “inactive” in each case. For the same compound, the Z-AUC in [6] is 1.17 (inactive) and -0.599 (inactive); in assay [6] (setting [21]), 1.23 and -0.433; in assay [6] (measured here: PEO4 Z-AUC), 1.49 and -0.54. In addition, the activity change, negative = inhibition in assay [7] was 16.2% (inactive) and -8.52% (inactive).

In the case of `CN1CCc2cc3c(c4c2C1(C)C(=O)c1cc(O)ccc1-4)OCO3` (centres undefined), the compound was classed as inactive in assay [8], in [11], in [14], in assay [15] and in [17]. The Potency result in assay [9], in [10], in assay [12], in [13], in assay [16] and in assay [18] was “inactive” in each case. Besides, the Potency entry in [19] is “inactive”.

Consider `CN(C)C/C=C/C(=O)Nc1ccc(C(=O)N2CCC[C@@H](Nc3ncc(Cl)c(-c4c[nH]c5ccccc45)n3)C2)cc1`, for which the Potency in assay [1] was 1.47 µM (active); in [2] it was 0.166 µM (active); in assay [3] it was 0.132 µM (active); in assay [7], 1.11 µM (active). The Potency entry in assay [4] and in [5] was “inactive” throughout. Further, the values for the Z-AUC in assay [6], in assay [6] (setting [21]) and in assay [6] (measured here: PEO4 Z-AUC) were -1.88 (inactive), -2.59 and -2.1, respectively. Further, the activity change, negative = inhibition in [7] is 26.2% (inactive).

As to `COc1cc2c(cc1OC)[C@@H](c1ccc3c(c1)OCO3)C(C)[C@@H](C)C2=O` (some centres undefined), the compound was classed as inactive in assay [8], in [11], in [14], in assay [15] and in [17]. Further, the Potency entry in assay [9], in assay [10], in [12], in assay [13], in [16] and in assay [18] was “inactive” throughout. In assay [19], the Potency result is “inactive”. Besides, in [20], the Potency was 9.33 µM (active).

Take `COc1ccc([C@@H]2c3cc4c(cc3C(=O)C(C)C2C)OCO4)cc1OC` (some centres undefined): the compound was called inactive in assay [8], in [11], in assay [14], in assay [15] and in assay [17]. The Potency entry in assay [9], in [10], in assay [12], in assay [13], in assay [16] and in [18] was “inactive” in each case. Moreover, the Potency result in assay [19] was “inactive”.

Take `C[C@H]1CCC2(OC1)O[C@H]1C[C@H]3[C@@H]4CC(=O)[C@]5(O)C[C@H](O)CC[C@@]5(C)[C@H]4CC[C@@]3(C)[C@H]1[C@H]2C` (some centres undefined): the compound was classed as inactive in assay [8], in assay [11], in assay [14], in assay [15] and in [17]. Also, the Potency entry in assay [9], in assay [10], in [12], in [13] and in assay [19] was “inactive” throughout. Further, the values for the Potency in assay [16] and in assay [18] were 24.3 µM (active) and 23.4 µM (active), respectively.

For `C=C1C[C@H]2O[C@@H]3[C@@H]4[C@H](CC[C@@](C)(O)[C@@H]42)[C@H](C)COC3(C)[C@@H](OC(=O)CCCCCCC)CC1=O` (some centres undefined), the compound was called inactive in assay [8], in assay [14], in assay [15] and in assay [17]. The Potency entry in assay [10], in assay [12], in assay [13], in assay [20] and in [19] was “inactive” each time. In addition, in assay [16], the Potency is 19.3 µM (active).
